# Tau fluor cs – counter-screen for tau fibril formation inhibitors. Potency, µM (highest dose often 57.7 µM), for the others: at the highest dose activity change, negative = decrease. tau K18 P301L Alexa594 fluorescence, heparin fibrillization. 280,000 compounds, 0.93% hits. AID 1463; further: potency means the concentration at half of the fitted maximal effect; nearly all actives have a fitted effect of over 55% in size
#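 Human tau K18 P301L (15 uM unlabeled, 0.24 uM Alexa 594-labeled) in 100 mM sodium acetate pH 7 with 20 uM heparin, 6 hr at 37 C. ThT 30 uM added, 1 hr ambient; Alexa 594 FP and total fluorescence read at 555/632 nm.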
# Tau FP inhib – tau fibrillization inhibition (FP); P10636; K18 P301L tau heparin fibrillization, Alexa594 FP, 6 h; Potency, µM (top dose mostly 57.7 µM), for inactives: top-dose activity, negative = inhibition, actives largely listed as inhibitors; 280,000 compounds, 0.39% hits; AID 1468; further: potency means the concentration at half of the fitted maximal effect; nearly all actives have a fitted effect of over 55% in size
#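 Human tau K18 […] P301L fragment, 15 uM unlabeled plus 0.24 uM Alexa 594-labeled tau (final), with compound and 20 uM heparin in 100 mM sodium acetate pH 7; 6 hr at 37 C, then Alexa 594 FP read.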
# FBPA coupling cs – coupling enzyme interference in Giardia aldolase counter-screen; coupling enzyme system counterscreen, AmpLite Red fluorescence; activity change, negative = inhibition, % at 58.2 µM, hits read low; 290,000 compounds, 0.67% hits; AID 2472; in the data active means activity change below about -30%
#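 Coupling enzymes only (glyceraldehyde-3-phosphate) + compound, at 57.5 uM final, 10 min RT; add substrate/coupling/AmpLite Red mix, 20 min RT; fluorescence ex 525/em 598 nm. Actives flag coupling-system interference.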
# Tau fibril ThT – blocks human tau fibril formation measured by thioflavin T. P10636. recombinant tau K18 P301L, heparin-induced fibrillization, ThT fluorescence. Potency, µM (top dose mostly 57.4 µM), for inactives: at the top dose activity, negative = inhibition, actives largely listed as inhibitors. 270,000 compounds, 2.1% hits. AID 1460; further: potency means the concentration at half of the fitted maximal effect; nearly all actives have a fitted effect of over 55% in size
#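 Using a mix of unlabeled (15 uM) and Alexa 594-labeled (0.24 uM) tau K18 P301L, heparin-triggered fibrillization over 6 hr at 37 C was scored by ThT fluorescence.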
# USP1 inh – USP1/UAF1 (human) deubiquitinase inhibition | O94782 | recombinant USP1/UAF1, Ub-Rhodamine cleavage fluorescence | Potency, µM (highest dose often 57.1 µM), without a hit: at the top dose activity change, negative = inhibition, most hits filed as inhibitors | 390,000 compounds, 0.23% hits; further: potency means the concentration at half of the fitted maximal effect; nearly all actives have a fitted effect of over 60% in size
# Target sequence (O94782 whole entry, looked up): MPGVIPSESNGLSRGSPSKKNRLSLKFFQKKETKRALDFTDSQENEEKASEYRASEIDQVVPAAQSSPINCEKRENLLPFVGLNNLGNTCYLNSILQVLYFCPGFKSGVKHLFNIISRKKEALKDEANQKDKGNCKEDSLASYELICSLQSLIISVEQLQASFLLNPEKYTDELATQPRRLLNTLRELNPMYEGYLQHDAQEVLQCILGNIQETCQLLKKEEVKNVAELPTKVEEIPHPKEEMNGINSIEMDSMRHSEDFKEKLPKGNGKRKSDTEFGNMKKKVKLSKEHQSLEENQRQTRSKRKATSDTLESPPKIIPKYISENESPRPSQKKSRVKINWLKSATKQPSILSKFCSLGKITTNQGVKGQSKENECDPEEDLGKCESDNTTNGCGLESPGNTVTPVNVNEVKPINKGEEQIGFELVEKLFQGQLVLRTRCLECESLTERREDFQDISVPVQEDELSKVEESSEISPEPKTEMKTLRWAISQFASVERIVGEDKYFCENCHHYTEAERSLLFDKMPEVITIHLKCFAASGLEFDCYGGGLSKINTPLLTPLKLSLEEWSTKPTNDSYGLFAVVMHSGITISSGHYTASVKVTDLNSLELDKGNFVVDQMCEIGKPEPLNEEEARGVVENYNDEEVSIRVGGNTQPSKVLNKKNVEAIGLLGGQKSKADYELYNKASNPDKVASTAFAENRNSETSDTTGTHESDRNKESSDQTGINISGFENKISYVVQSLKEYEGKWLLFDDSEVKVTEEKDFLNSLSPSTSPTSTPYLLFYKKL
#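 High-throughput fluorogenic screen: 1nM USP1/UAF1 complex, Ub-Rho substrate 150nM final, 50mM HEPES pH 7.8 with 0.5mM EDTA, 0.1 mg/ml BSA, 1mM TCEP and 0.01% Tween-20.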
# Starred values were filed as active, the others as inactive; u = inconclusive; x = not tested or not shown; ! = a repeat was not active; [ ] = remark or other dose. Most compounds without a hit are left out; they make up all but 2.3% or so of the library. Unless noted, the call rests on the fitted dose curve; in most records, active means well fitted curve in the direction sought with a large enough effect; inconclusive means small, poorly fitted or top-dose-only effect, or another doubt; inactive means no such curve, though single readings can be large; an effect the other way counts as inactive or inconclusive. On the % scale 0 is the no-effect control and ±100 the full control effect.
SMILES,Tau fluor cs,Tau FP inhib,FBPA coupling cs,Tau fibril ThT,USP1 inh
CCC(=O)N1CCN(c2cc(N3CCN(C)CC3)c(F)cc2[N+](=O)[O-])CC1,-2%,4%,4,-10%,-10%
COc1ccc(NC(=O)c2cc(S(=O)(=O)N3CCCC3)ccc2C)cn1,x,x,x,x,-5%
CN1C(=O)/C(=C\c2cc(N=Nc3ccccc3)ccc2O)SC1=S,4.5µM*[quencher],u,-4,3.5µM*,-9%
C[C@@H]1O[C@@H](OC[C@@H]2O[C@H](Oc3c(-c4ccc(O)cc4)oc4cc(O)cc(O)c4c3=O)[C@@H](O)[C@H](O)[C@H]2O)[C@H](O)[C@H](O)[C@H]1O,x,x,x,x,-9%
O=C1/C(=C/c2ccccn2)COc2ccccc21,0%,2%,-4,u,-5%
Cc1ccc(NCc2ccccc2OCc2ccccc2F)cc1,u,12%,-6,-15%,-9%
CCOc1ccccc1NC(=O)Nc1ccc2nc(N3CCN(C)CC3)cc(C)c2c1,10µM*[quencher],5%,x,14µM*,u
CCn1c(SC(C)C)nnc1-c1cc(-c2ccccc2)sc1N,u,-11%,2,13µM*,-26%
O=S(=O)(Nc1ccc(O)c2ccccc12)c1cccs1,x,x,-35*,x,-16%
CCN(CC)c1ccc(N=CN2CCOCC2)cc1,x,x,-1,x,-25%
CCn1c2ccccc2c2cc(NC(=O)COC(=O)c3cc(S(N)(=O)=O)c(Cl)cc3Cl)ccc21,8.9µM*[quencher],6%,2,u,-21%
CC(=O)c1cccc(Nc2nc(-c3cccnc3)cs2)c1,x,x,1,x,-17%
CCn1c(C)cc(=S)c2ccccc21,-29%,u,-42*,20µM*,-15%
CCN1/C(=C/c2ccc3cc(C)ccc3[n+]2CC)Sc2cc(C)ccc21,u,u,5,14µM*,-24%
CCOC(=O)CN1C(=O)C(=O)N(Cc2c(F)cccc2Cl)C1=O,x,x,0,x,1%
CCCCN(C(=O)c1cccc(S(=O)(=O)N2CC(C)OC(C)C2)c1)c1c(N)n(CC(C)C)c(=O)[nH]c1=O (centres undefined),x,x,-1,x,-8%
CCc1nn(C(C)C(=O)N2CCN(c3ccc(OC)cc3)CC2)c(=O)c2cc3occc3n12 (centres undefined),x,x,3,x,-7%
CC[n+]1c(/C=C/c2ccc(N(C)C)cc2)ccc2ccccc21,-7%,5%,-2,3%,u
CCC(=O)N1CCN(c2ccc(NC(=S)NC(=O)COc3ccccc3)cc2)CC1,-21%,-7%,3,u,-12%
N#CC1=C(N)NC(SCC(=O)c2ccc(Cl)cc2)=C(C#N)C12CCCC2,16µM*[quencher],14%,-1,u,-19%
CC(C)=C(NC(=O)c1ccccc1)C(=O)Nc1cccc(C(=O)O)c1,-10%,-5%,-1,-4%,4%
O=C(N/N=C/c1cc(Cl)cc(Cl)c1O)c1ccncc1,-11%,11%,5,-13%,32µM*
Cc1cc(N/N=C/c2ccc(O)c(C)c2O)nc(-c2ccccc2O)n1,7.9µM*[quencher],u,-1,u,-7%
CCOC(=O)C1=C(C)N=C2SCCC(=O)N2C1c1cc(Br)ccc1OC (centres undefined),x,x,x,x,-17%
Nc1n[nH]c(N)c1N=Nc1ccc2c(c1)OCO2,-30%,1%,-5,14µM*,-23%
SMILES,Tau fluor cs,Tau FP inhib,FBPA coupling cs,Tau fibril ThT,USP1 inh
O=C(O)c1ccccc1Nc1cc(Cl)c2nonc2c1[N+](=O)[O-],x,x,7,x,u
CN(C)c1ccc(C2C=C(c3ccccc3)Nc3nnnn32)cc1 (centres undefined),u,u,x,u,1%
Cc1snc(SCC(=O)c2ccc([N+](=O)[O-])cc2)c1C#N,-26%,u,-2,14µM*,-19%
Cc1ccc(C(=O)NCC(=O)NC2CCCCCC2)cc1,x,x,0,x,-5%
COc1ccc2[nH]cc(CCNc3nc(-c4ccc(N(C)C)cc4)nc4ccccc34)c2c1,x,x,-6,x,x
CCSc1nn(CC(=O)Nc2cccc(CC)c2)c(N)c1S(=O)(=O)c1ccccc1,18µM*[quencher],u,x,-7%,-6%
Cc1ccc(/C=N/Nc2cc(C)nc(NCc3ccccc3)n2)cc1,u,u,-8,u,-18%
O=C(O)c1cccc(N2C(=O)/C(=C/c3ccc([N+](=O)[O-])cc3)C=C2c2ccccc2)c1,u,-9%,15,6.3µM*,-12%
COc1ccc(NC(=O)c2c(NCc3ccc(C)o3)sc3c2CCC(C)C3)c(OC)c1 (centres undefined),u,-9%,x,u,-26%
COC(=O)CCCC1=CC2=CC(=O)C(C)(OC(=O)c3cccs3)C(=O)C2=CN1C1CCCCC1 (centres undefined),-6%[11.6 µM],10%[11.6 µM],-41*!,-13%[11.5 µM],-12%
CCCC12CN3CC(C)(CN(C1)C3c1cn(CC)c3ccccc13)C2=O (centres undefined),-3%,9%,x,0%,-12%
Cc1cccc(NC(=S)N/N=C/c2c[nH]c3ccccc23)c1,8.9µM*[quencher],u,1,16µM*,-5%
CSc1nc(/C=C2\C=Nc3ccccc32)c(O)n1C,u,11%,-9,11µM*,-14%
COc1ccc(-c2nc(C)c(CCNC(=O)c3c(F)cccc3F)s2)cc1,-25%,-2%,x,u,-23%
CCC1(CC)NC(=O)N(CC(=O)N2CCN(S(=O)(=O)c3cccc(F)c3)CC2)C1=O,x,x,x,x,-7%
O=C(O)CCCN1C(=O)/C(=C/c2ccc(-c3nc4ccccc4s3)o2)SC1=S,-28%,-13%,-3,1.6µM*,-22%
CCn1c(=O)n(CC)c2cc(N3CCCCC3)c(NC(=O)Nc3ccccc3C(F)(F)F)cc21,-17%,-1%,x,u,-27%
Nc1ccc(C(=O)NCCCCCCNC(=O)c2ccc(N)cc2)cc1,x,x,1,x,-9%
O=C(CN1C(=O)NC2(CCCC2)C1=O)NCc1cccc(Cl)c1,x,x,x,x,-8%
Cc1oc2c(c1C(=O)O)C(=O)c1ccccc1C2=O,-6%,-9%,-29,u,28µM*
Cc1cccc(NC(=O)c2oc3c(c2C)-c2[nH]ncc2CC3)c1C,u,-15%,x,u,u
c1cc2c3c(cccc3c1)C(N1CCCCCC1)=N2,0%,-1%,-23,-6%,-12%
Cc1cccc(N=Cc2cc(Br)cc(Cl)c2O)c1,-9%,-14%,-1,14µM*,u
O=C(Cn1c(O)c(/C=C2\C=Nc3ccccc32)sc1=O)N1CCOCC1,-12%,-12%,-7,1%,-14%
CC1CCN(c2ccc(NC(=O)Cc3ccccc3)cc2)CC1,-12%,3%,0,-15%,-23%
CC(C)(C)C(=O)O/N=C(\N)COc1cccc(Cl)c1,11%,11%,0,11%,-17%
COc1cc(N=c2ssnc2Cl)cc(OC)c1,-9%,3%,-12,-1%,-21%
